Bioassay records (PubChem)
TGFb inhibitor = inhibitors of TGF-b signaling; Potency, µM (highest dose often 46.1 µM), for inactives: top-dose activity, negative = inhibition, most hits filed as inhibitors; actives 1.2% (n = 410,000); HepG2 CAGA-GFP TGF-b/SMAD3 reporter, GFP fluorescence, 18 h; TGF-beta stimulated, 500 pg/mL final; AID 588855; note: potency is the fitted concentration of half-maximal effect; % is set by controls: 0 for no effect and ±100 for the full control effect; nearly all actives have a fitted effect of over 65% in size
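Inhibition was scored as loss of TGF-beta-induced (500 pg/mL final, 18 hours, 37 degrees C) GFP in HEPG2 cells carrying a CAGA-GFP reporter, in DMEM with 1% FBS. Well GFP was summed per cell; Activity was normalised to unstimulated and stimulated DMSO wells, then concentration-response fitting.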
TDP1 inh = blocks human tyrosyl-DNA phosphodiesterase 1; Q9NUW8; actives 0.28% (n = 350,000); Potency, µM (titrated, usually from 130 µM), without a hit: at the top dose activity change, negative = inhibition, usual class: inhibitors; recombinant TDP1, AlphaScreen DNA substrate cleavage; note: potency is the fitted concentration of half-maximal effect; % is set by controls: 0 for no effect and ±100 for the full control effect; nearly all actives have a fitted effect of over 40% in size
Target sequence (Q9NUW8 whole entry, looked up): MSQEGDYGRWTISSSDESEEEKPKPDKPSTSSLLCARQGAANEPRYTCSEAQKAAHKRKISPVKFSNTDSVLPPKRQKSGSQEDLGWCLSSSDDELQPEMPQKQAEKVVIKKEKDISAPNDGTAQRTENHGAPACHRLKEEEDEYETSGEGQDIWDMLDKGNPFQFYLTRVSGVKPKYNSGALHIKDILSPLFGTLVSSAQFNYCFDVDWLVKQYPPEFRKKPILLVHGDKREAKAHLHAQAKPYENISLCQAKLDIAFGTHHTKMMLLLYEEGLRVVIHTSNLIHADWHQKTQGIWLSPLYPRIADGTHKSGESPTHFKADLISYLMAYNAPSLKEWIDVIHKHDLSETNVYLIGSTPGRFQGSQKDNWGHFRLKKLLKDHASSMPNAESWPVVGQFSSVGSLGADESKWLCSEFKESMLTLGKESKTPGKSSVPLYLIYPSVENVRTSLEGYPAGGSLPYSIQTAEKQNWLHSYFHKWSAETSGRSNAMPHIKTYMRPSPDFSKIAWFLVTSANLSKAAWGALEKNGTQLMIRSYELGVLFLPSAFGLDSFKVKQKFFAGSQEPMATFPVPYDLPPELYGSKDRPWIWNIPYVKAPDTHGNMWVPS
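Recombinant human Tdp1 (E. coli-expressed, 1 nM final) preincubated with compounds 15 min at room temperature, then 5'-biotin/3'-phosphotyrosine-FITC DNA substrate (15 nM final) added for 5 min. AlphaScreen beads (10 ug/ml final) added 10 min; cleavage lowers signal.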
IL-1B inflam inh = inhibitors of inflammasome signaling (IL-1 beta secretion); THP-1 LPS/ATP IL-1B secretion, AlphaLISA, 16 h; hits give low values; activity change, % at 57.5 µM; actives 4.7% (n = 360,000); AID 743279; in the data active = activity change below about -50%; inconclusive = mostly about -30% to -49%; note: % is set by controls: 0 for no effect and ±100 for the full control effect
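Secreted IL-1B measured by AlphaLISA bead assay after 16 h compound exposure of THP-1 cells; compounds (final up to 57.5 uM) added 1 h before LPS (250 ng/mL) and ATP (1.25 mM) stimulation; lower signal means less secretion.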
TDP1 cell noCPT = qHTS for Inhibitors of human tyrosyl-DNA phosphodiesterase 1 (TDP1): qHTS in cells in absence of CPT; DT40 Tdp1-/- hTDP1 cells, no CPT, ATP luminescence, 48 h; Potency, µM (highest dose often 46.2 µM), for the others: at the highest dose activity change, negative = growth inhibition, usual class: inhibitors; actives 15% (n = 420,000); AID 686978, 2013; note: potency is the fitted concentration of half-maximal effect; % is set by controls: 0 for no effect and ±100 for the full control effect; nearly all actives have a fitted effect of over 55% in size
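Luminescent ATP content (CellTiter-Glo) served as the growth readout. Knockout chicken DT40 cells expressing human TDP1 were exposed to compounds without camptothecin for a minimum 48 hr at 37 °C.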
DT40 TDP1 CPT = DT40-hTDP1 cell growth loss with CPT | chicken DT40 Tdp1-/-;hTDP1 cells + 20 nM CPT, ATP luminescence, 48 h | Potency, µM (highest dose often 46.2 µM), inactives show at the top dose activity change, negative = growth inhibition, usual class: inhibitors | actives 12% (n = 420,000) | AID 686979; note: potency is the fitted concentration of half-maximal effect; % is set by controls: 0 for no effect and ±100 for the full control effect; nearly all actives have a fitted effect of over 55% in size
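Cell growth measured by CellTiter-Glo luminescence after a minimum 48 h, 37 C compound exposure with 20 nM CPT in Tdp1-knockout DT40 cells stably expressing hTDP1, seeded 400/well; qHTS titration format.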
HepG2 viability = HepG2 cytotoxicity, counter-screen for TGF-b inhibitors; HepG2 CAGA-GFP viability, ATP luminescence, 18 h; actives 0.76% (n = 410,000); Potency, µM (highest dose often 46.1 µM), for inactives: at the highest dose activity change, negative = cytotoxicity, most hits filed as cytotoxic; AID 588856; note: potency is the fitted concentration of half-maximal effect
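HepG2 CAGA-GFP cells (1000/well, DMEM with 1% FBS) received compound, then TGF-beta at 500 pg/mL final, and were incubated 18 hours at 37 degrees C. Viability was read by CellTiter-Glo luminescence. Media-only wells were set as complete cell-killing and DMSO as no toxicity.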
* marks the source's active call; other numbers are inactive results; ? = inconclusive; / = no result shown; [ ] = another dose, or the depositor's remark. An excerpt weighted towards active compounds, which were near 18% of everything screened. Unless noted, calls come from the whole dose curve; as a rule, active = well fitted curve in the direction sought with a large enough effect; inconclusive = small, poorly fitted or top-dose-only effect, or another doubt; inactive = no such curve, though single readings can be large; an effect the other way counts as inactive or inconclusive.

SMILES	TGFb inhibitor	TDP1 inh	IL-1B inflam inh	TDP1 cell noCPT	DT40 TDP1 CPT	HepG2 viability
CO[C@@H](C(C)C)[C@@H](C)[C@@H]1OC(=O)C[C@@H]1O	/	6%[21 µM]	/	/	/	/
CCOc1ccc2c(c1)c(=O)c(C(=O)c1ccc(CC)cc1)cn2CC(=O)Nc1ccccc1C	-12%	1%	/	?	?	-16%
CCCS(=O)(=O)NCc1c(C)ncc2c1CCN(C(=O)c1cccc(Cl)c1F)C2	/	/	/	-21%	22%[9.04 µM]	/
Cc1cccc(NC(=O)c2cc(-c3ccccn3)nc3ccccc23)c1C	-26%	0%	-27	13µM*	23µM*	-7%
Cc1ccc(C)c(CSC2=NCCN2C(=O)Cc2ccc([N+](=O)[O-])cc2)c1	-10%	6%	?	18µM*	?	13%
CCOc1ccc(N2C(=O)N(Cc3c(F)cccc3Cl)c3ccccc3S2(=O)=O)cc1	-13%	0%	/	?	-27%	-4%
COc1cccc(CNS(=O)(=O)c2ccc3c(c2)CCN3C(=O)C2CC2)c1	-28%	8%	11	?	?	-1%
COCCOC(=O)C1=C(C)NC2=C(C(=O)CCC2)C1c1cc2c(cc1Br)OCO2 (centres undefined)	-11%	5%	13	0%	-3%	-2%
COc1ccccc1NS(=O)(=O)c1ccc(N/N=C/c2ccccc2OCC(=O)O)c([N+](=O)[O-])c1	?	3%	-3	-7%	-7%	-3%
C#CCOCCOCCOCCNc1nc(N2CCN(C(=O)[C@H]([C@@H](C)CC)n3cc([C@@H](N)CO)nn3)CC2)nc(N2CCN(C(=O)[C@H](Cc3cc4ccccc4[nH]3)n3cc([C@@H](N)Cc4ccc(O)cc4)nn3)CC2)n1	/	7%	/	/	/	/
COc1ccc(Oc2nnnn2-c2ccccc2)cc1	-4%	0%	-20	-4%	9%	4%
CCCOc1ccc(C(=O)Nc2nc(C)c(Cc3ccc4c(c3)OCO4)s2)cc1	?	8%	20	7.3µM*	?	-57%
CCCCN(CC)CCCNC(=O)C1CCCN(c2ncnc3c2nc2n3CCCCC2)C1 (centres undefined)	-4%	1%	/	4%	-14%	-40%
Cc1ccc(F)cc1NC(=O)C1C2CCC(O2)C1C(=O)O (centres undefined)	10%	6%	19	5%	2%	-9%
COc1cc2c(O)c3c(c(-c4ccc5c(c4)OCO5)c2cc1OC)C(=O)OC3	?	3%	-19	3.3µM*	1.8µM*	-34%
CCCCC1OC23CCCCC2C(C#N)(C(=N)O3)C1(C#N)C#N (centres undefined)	0%	2%	-10	7.3µM*	7.3µM*	-2%
COc1cccc(C(=O)Nc2c(C(N)=O)oc3ccccc23)c1	2%	4%	-12	16µM*	?	-7%
COc1cc(-c2cc(NC(C)=O)c3ncc(-c4ccccc4)n3c2)cc(OC)c1OC	7%	/	-60*	?	?	-37%
COc1ccc2[nH]c(C)cc(=O)c2c1	0%	-5%	18	?	-25%	7%
Cc1c(C(=O)C(=O)N2c3ccc(F)cc3CCC2C)c2ccccc2n1C (centres undefined)	?	-1%	27	2.6µM*	2.6µM*	11%
O=C(Nc1ccc(Br)cc1)c1cc(Br)c(Br)s1	/	-2%	/	19µM*	?	/
NC(=O)CSc1nc2ccc(NC(=O)COc3ccccc3)cc2s1	1%	-3%	/	23µM*	?	-13%
S=C(NCCCc1cnc[nH]1)NCCCN(Cc1ccc(Cl)cc1)c1ccc(Br)cc1	?	/	/	-95%	13µM*	-92%
OC1c2cc(Br)ccc2N=C2CCCCCN21 (centres undefined)	-18%	/	28	16µM*	?	-24%
O=C(N/N=C1/C[C@@H](O)[C@@H](O)[C@@H]2[C@@H]3C(=O)N(c4cccc(Oc5ccccc5)c4)C(=O)[C@H]3CC[C@H]12)OCc1ccccc1	/	3%[21 µM]	/	/	/	/
SMILES	TGFb inhibitor	TDP1 inh	IL-1B inflam inh	TDP1 cell noCPT	DT40 TDP1 CPT	HepG2 viability
O=C(NC1CCCC1)C(c1cccs1)N(CC1CCCO1)C(=O)Cc1cccs1 (centres undefined)	?	0%	6	21µM*	?	0%
CCCSCCCNC(=O)c1cc2n(n1)CCCN(Cc1ccc(C)cc1)C2=O	?	1%	/	?	18µM*	-19%
O=C(CN1CCCCC1)Nc1ccc(NC(=O)c2ccc(Cl)cc2)cc1Cl	0%	-2%	-2	26µM*	13µM*	-6%
CC1CCN(c2nc3ccccc3nc2N2CCC(C)CC2)CC1	/	0%	/	/	/	/
Cc1ccccc1OCCCCn1c(-c2ccc(Cl)cc2)nc2ccccc2c1=O	23%	/	/	-6%	-9%	-10%
Cc1cccc(NC(=O)c2sc(-n3nc(C)c(CCC(C)C)c3C)nc2C)c1C	2%	5%	/	21µM*	?	-10%
CCCCCCCCCC[n+]1cccc(Br)c1	?	/	/	5µM*	1.4µM*	-30%
CCN1C(=O)N[C@@H](c2cccc(F)c2)C(C(C)=O)=C1C	1%	16%[12.3 µM]	21	-22%	-28%	-1%
CC(=O)N1CC[C@@H]2CC(=O)C[C@@H](C)[C@@H]21	/	2%[234 µM]	/	/	/	/
CC(C)c1ccc(-c2noc(SCC(=O)N3CCN(c4ccc(F)cc4)CC3)n2)cc1	7%	5%	/	-17%	-22%	-1%
CCNCCC(CCC(C)C)c1ccc2c(c1)OCO2 (centres undefined)	-2%	-8%	-24	?	?	-23%
O=C(Nc1ccccc1)c1ccc(S(=O)(=O)NCc2cccnc2)cc1	-19%	-9%	9	?	-50%	6%
CCc1cc(C(=O)Nc2ncccc2O)sc1C	-3%	1%	16	-22%	?	-40%
NC(=O)NC(=O)COC(=O)c1ccc(OC(F)(F)F)cc1	-8%	1%	0	3%	-4%	4%
COCc1cc(/C=N\NC(=O)COc2ccccc2)ccc1OC	7%	1%	8	-23%	-2%	2%
